# VDR inh: inhibitors of human vitamin D receptor; VDR-SRC2-3 peptide fluorescence polarization, 2 h; Potency, µM, inactives show max response, negative = inhibition, usual class: inhibitors; actives 0.93% (n = 400,000); AID 504847; note: % is set by controls: 0 for no effect and ±100 for the full control effect
#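 Inhibition of the VDR/SRC2-3 peptide interaction is quantified by fluorescence polarization. Compounds (23 nl, pintool) incubate with the reagents for 2 hours at ambient room temperature.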
# BAZ2B inh: inhibitors of human BAZ2B bromodomain. Q9UIF8. actives 4.4% (n = 360,000). AID 504333. Potency, µM (highest dose often 114 µM), for inactives: top-dose activity change, negative = inhibition, usual class: inhibitors. AlphaScreen BAZ2B-H3K14Ac peptide displacement; note: % is set by controls: 0 for no effect and ±100 for the full control effect; nearly all actives have a fitted effect of over 60% in size
#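 In this displacement format the biotinylated H3(5-23) peptide acetylated at Lys14 serves as ligand at 50 nM, with BAZ2B at 50 nM in PBS pH 7.4 containing 0.01% Tween-20. Donor and acceptor beads are 10 ug/mL final.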
# JMJD2A Tudor: blocks the human JMJD2A Tudor domain; actives 4.4% (n = 390,000); AlphaScreen JMJD2A-Tudor / H3K4me3 peptide binding; Potency, µM (series often up to 114 µM), inactives show top-dose activity change, negative = inhibition, most hits filed as inhibitors; O75164; note: % is set by controls: 0 for no effect and ±100 for the full control effect; nearly all actives have a fitted effect of over 50% in size
# HP1b binding inh: inhibitors of HP1-beta chromodomain binding to methylated histone tails; actives 0.56% (n = 390,000); Potency, µM (doses to about 114 µM), inactives show top-dose activity change, negative = inhibition, hits mostly inhibitors; P83916; AlphaScreen HP1-beta / biotin-H3K9me3 peptide binding; note: nearly all actives have a fitted effect of over 70% in size
#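 AlphaScreen: HP1-beta (50 nM) preformed 30 min with biotin-H3(1-18)K9me3 peptide (50 nM) in PBS pH 7.4, 0.01% Tween-20. Compound added for 30 min at RT, then streptavidin donor/nickel chelate acceptor beads (10 ug/mL) for 30 min.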
# G9a inh: blocks human histone lysine methyltransferase G9a. actives 8.8% (n = 350,000). Q96KQ7. Potency, µM (top dose mostly 102 µM), for the others: top-dose activity, negative = inhibition, most hits filed as inhibitors. G9a H3K9 monomethylation, AlphaScreen, 2 h. AID 504332; note: % is set by controls: 0 for no effect and ±100 for the full control effect; nearly all actives have a fitted effect of over 75% in size
# Target sequence (Q96KQ7 913-1193 limits assumed): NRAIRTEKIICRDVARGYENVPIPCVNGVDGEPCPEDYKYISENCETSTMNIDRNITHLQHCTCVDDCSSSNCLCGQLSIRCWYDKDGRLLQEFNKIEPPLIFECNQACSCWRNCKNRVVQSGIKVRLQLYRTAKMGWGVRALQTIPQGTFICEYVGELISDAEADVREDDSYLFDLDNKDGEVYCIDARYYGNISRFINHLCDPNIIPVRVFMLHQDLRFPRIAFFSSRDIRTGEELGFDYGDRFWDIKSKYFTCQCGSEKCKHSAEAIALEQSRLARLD
#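 Signal arises when biotinylated H3K9 peptide, once monomethylated, bridges streptavidin donor and antibody-captured acceptor beads. Enzyme at 20 nM was preincubated 15 min with test compounds; peptide 500 nM and SAM 20 uM then reacted for 2 h.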
# PLK1 PBD block: inhibitors of human PLK1 polo-box domain binding | P53350 | Plk1 PBD binding of FITC phosphopeptide, fluorescence polarization | Potency, µM, for inactives: max response, negative = inhibition, most hits filed as inhibitors | actives 2.8% (n = 360,000); note: series mostly up to about 57 µM; % is set by controls: 0 for no effect and ±100 for the full control effect; nearly all actives have a fitted effect of over 65% in size
# The depositor's hits bear a star; ? = inconclusive; . = not tested or not shown; [ ] = another dose, or the depositor's remark. This is a sample that favours compounds with a hit; in the whole collection about 11% have one here. Calls come from the whole dose curve; as a rule, active = well fitted curve in the direction sought with a large enough effect; inconclusive = small, poorly fitted or top-dose-only effect, or another doubt; inactive = no such curve, though single readings can be large; an effect the other way counts as inactive or inconclusive. Potency is the fitted concentration of half-maximal effect.
SMILES,VDR inh,BAZ2B inh,JMJD2A Tudor,HP1b binding inh,G9a inh,PLK1 PBD block
COc1ccc(NC(=O)CSc2nc3[nH]ncc3c(=O)[nH]2)c(OC)c1,1%,-5%,-10%,4%,14%[59 µM],-6%
C#CCOCCOCCOCCNc1nc(N2CCN(C(=O)[C@H](CCC(=O)O)n3cc(C(N)Cc4ccc(O)cc4)nn3)CC2)nc(N2CCN(C(=O)[C@H](CCC(=O)O)n3cc(C(N)CC(C)C)nn3)CC2)n1 (some centres not stated),-16%,50µM*,32µM*,-1%,?,-8%
COc1ccc(CNc2oc(-c3ccc(COc4ccc(OC)cc4)o3)nc2C#N)cc1,19%,?,?,?,?,.
Cn1c(CN2CCOCC2)nc2cc(NC(=O)c3ccccc3[N+](=O)[O-])ccc21,10%,-10%,0%,33%,-23%[59 µM],.
Cc1cccc(C)c1NC(=O)Cn1c(=O)n(CCC(=O)NCc2ccc3c(c2)OCO3)c(=O)c2sccc21,7%,-34%,-17%,5%,-4%[59 µM],.
CN=c1scc(C)n1/N=C/c1ccc(O)cc1O,-10%,40µM*,?,-38%,-9%[59 µM],-9%
CCOC(=O)C1CCN(Cc2nc3ccccc3c(=O)n2-c2ccc(OCC)cc2)CC1,2%,-6%,-11%,31%,9%[59 µM],-2%
O=S(=O)(Cc1ccccc1)N=Nc1c(O)[nH]c2ccc(Br)cc12,79µM*,-24%,22µM*,?,3.5µM*,?
CCOCCCN(Cc1ccco1)C(=O)c1cc2c(=O)[nH]c3ccc(C)cc3c2s1,-14%,-4%,-12%,14%,-32%[59 µM],-6%
COc1ccccc1CNS(=O)(=O)c1ccc2[nH]cc(C(=O)O)c(=O)c2c1,19%,-10%,40µM*,?,-21%[59 µM],-28%
CCCCNC(=O)C1(C)CCN1C(=O)c1cc(OC)ccc1Br (configuration not stated),.,.,.,.,.,-5%
Nc1ccc2cccc(O)c2c1,15%,.,28µM*,?,.,?
CCOc1cccc(-c2cc(-c3n[nH]c(=S)n3CC)c3ccccc3n2)c1,-2%,?,?,-16%,?,-20%
COc1cc(CNCCN2CCOCC2)ccc1OCc1ccccc1Cl,17%,-10%,-21%,16%,.,-10%
Cc1ccc(Cl)cc1NC(=O)Cn1cc2c(n1)CCCCC2,21%,-1%,-6%,24%,15%[59 µM],.
Cc1cccc(C)c1NC(=O)CCSc1nc(-c2ccc3c(c2)OCO3)cc(C(F)(F)F)n1,-3%,0%,5%,36%,10%[59 µM],.
Cc1n[nH]c(=O)c2c(NC(=O)CSc3nnc(C4CC4)n3C)oc(C)c12,-19%,-38%,-14%,47%,40µM*,-8%
C/C(=N\NC(=O)COc1cc(C)cc(C)c1)c1cccc(NC(=O)C2CCC2)c1,5%,-9%,3%,38%,43%,2%
OC(CCc1cccc(Cl)c1)c1cccs1 (configuration not stated),?,29%,4%,35%,59%,21µM*
COC1=C(Br)C(=O)c2ncccc2C1=O,3.5µM*,.,6.3µM*,10µM*,.,1.9µM*
C#CCOCCOCCOCCNc1nc(N2CCN(C(=O)C([C@@H](C)CC)n3cc(C(N)CO)nn3)CC2)nc(N2CCN(C(=O)[C@H](CCC(=O)O)n3cc(C(N)CC(C)C)nn3)CC2)n1 (some centres not stated),-14%,50µM*,50µM*,62%,-1%[12.7 µM],-4%
Cc1ccc(S(=O)(=O)Cn2nnnc2C(c2ccccn2)N2CCN(c3ccccc3)CC2)cc1 (configuration not stated),9%,?,-28%,-7%,35µM*,-1%
